Screening data as filed in PubChem.
Shown is part of a subset that was picked to be rich in hits.
IDE exosite FP – exo-site inhibitors of human IDE, primary screen, biochemical, fluorescence anisotropy, probe displacement; z-score at 20 µM; 6.3% of 17,000 active; purified IDE, FL-6b probe fluorescence polarization; hits give low values; Insulin-degrading enzyme (Homo sapiens), P14735;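 active means z-score of -3 or lower, meaning strong loss of probe binding signal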;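 further: His-tagged human IDE residues 42-1019 made in E. coli with 30 nM FL-6b probe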
Target sequence (P14735 42-1019 limits assumed): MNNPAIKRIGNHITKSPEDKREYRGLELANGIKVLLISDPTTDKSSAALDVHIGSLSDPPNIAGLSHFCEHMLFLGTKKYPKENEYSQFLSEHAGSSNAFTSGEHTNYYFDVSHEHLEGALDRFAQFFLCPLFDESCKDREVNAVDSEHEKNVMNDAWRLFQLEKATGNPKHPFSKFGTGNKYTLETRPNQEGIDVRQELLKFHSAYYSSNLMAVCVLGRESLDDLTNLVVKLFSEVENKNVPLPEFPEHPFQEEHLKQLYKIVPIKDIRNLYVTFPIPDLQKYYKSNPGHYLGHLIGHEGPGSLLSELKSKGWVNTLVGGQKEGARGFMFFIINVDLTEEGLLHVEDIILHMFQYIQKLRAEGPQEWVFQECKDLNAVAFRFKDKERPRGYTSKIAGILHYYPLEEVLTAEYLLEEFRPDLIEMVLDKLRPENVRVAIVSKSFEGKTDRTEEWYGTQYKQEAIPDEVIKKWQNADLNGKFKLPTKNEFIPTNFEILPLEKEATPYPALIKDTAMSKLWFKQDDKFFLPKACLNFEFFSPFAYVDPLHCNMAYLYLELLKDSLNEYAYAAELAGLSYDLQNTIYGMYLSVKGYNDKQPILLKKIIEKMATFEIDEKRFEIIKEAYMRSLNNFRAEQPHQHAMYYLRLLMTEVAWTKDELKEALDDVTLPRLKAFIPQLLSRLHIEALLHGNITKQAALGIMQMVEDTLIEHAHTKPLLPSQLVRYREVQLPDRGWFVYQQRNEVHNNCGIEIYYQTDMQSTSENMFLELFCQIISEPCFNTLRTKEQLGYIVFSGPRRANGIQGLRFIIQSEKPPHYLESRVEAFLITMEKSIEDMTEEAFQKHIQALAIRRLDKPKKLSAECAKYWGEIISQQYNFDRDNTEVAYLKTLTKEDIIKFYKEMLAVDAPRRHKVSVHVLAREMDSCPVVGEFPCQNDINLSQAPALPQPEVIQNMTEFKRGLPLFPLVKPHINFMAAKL
An asterisk follows results filed as active.

SMILES	IDE exosite FP
COc1ccc2c3c([nH]c2c1)[C@H](CO)N(Cc1nccs1)CC31CCN(C(=O)C2CCCCC2)CC1	-0.97
CC(C)NC(=O)N1CC(=O)N2[C@H](C1)[C@H](c1ccc(/C=C/c3ccccc3)cc1)[C@@H]2CO	-3.8*
CC(=O)N1CCCCN2[C@H](CO)[C@@H](c3ccc(-c4ccccc4)cc3)[C@H]2C1	-0.77
O=C(NC1CCCCC1)N1CC(=O)N2[C@H](C1)[C@@H](c1ccc(/C=C/c3ccccc3)cc1)[C@@H]2CO	-1.7
O=C(CN1CCOCC1)N1CCCCN2[C@H](CO)[C@@H](c3ccc(C#Cc4ccccc4F)cc3)[C@@H]2C1	-2.9
Cc1noc(C)c1S(=O)(=O)N(C)C[C@@H]1OCCCC[C@@H](C)Oc2ccc(NC(=O)CCC(F)(F)F)cc2C(=O)N([C@@H](C)CO)C[C@@H]1C	0.32
COCC(=O)N1CCCCN2[C@@H](CO)[C@@H](c3ccc(-c4cccc(C)c4)cc3)[C@@H]2C1	-6.7*
CCCNC(=O)N1CC(=O)N2[C@H](CO)[C@@H](c3ccc(C#Cc4ccc(F)cc4)cc3)[C@H]2C1	3.1
CN1CCN(C(=O)C[C@H]2CC[C@@H]3[C@H](COc4ccc(NC(=O)C5CCOCC5)cc4C(=O)N3C)O2)CC1	-0.56
CCC(=O)N1CC(=O)N2[C@H](C1)[C@H](c1ccc(-c3ccc(C#N)cc3)cc1)[C@@H]2CO	-0.078
CC(C)NC(=O)N(C)C[C@@H]1Oc2ccc(NC(=O)Cc3ccccc3)cc2CC(=O)N([C@H](C)CO)C[C@@H]1C	2.1
CN(C)C(=O)c1ccc(-c2ccc([C@H]3[C@@H](C#N)N(C(=O)C4CCC4)[C@H]3CO)cc2)cc1	4.6
COCC(=O)N1CCC2(CC1)CN(Cc1cc(F)ccc1F)[C@H](CO)c1c2c2ccc(OC)cc2n1C	-4*
COc1ccc(NC(=O)N2CCCCN3[C@@H](CO)[C@@H](c4ccc(-c5ccccc5F)cc4)[C@@H]3C2)cc1	-1.2
COc1ccc2c3c(n(C)c2c1)[C@H](CO)N(C)CC31CCN(C(=O)c2cccnc2)CC1	-0.19
C[C@@H]1CN([C@@H](C)CO)C(=O)CCCn2nncc2CO[C@@H]1CN(C)C(=O)c1ccc(N2CCN(C)CC2)cc1	-0.77
O=S(=O)(c1ccccc1F)N1CCCCN2[C@H](C1)[C@@H](c1ccc(-c3cncnc3)cc1)[C@@H]2CO	3.8
C[C@H](CO)N1C[C@H](C)[C@@H](CN(C)C(=O)C2CCOCC2)Oc2ncc(-c3cccc(C#N)c3)cc2C1=O	-0.59
CCC(=O)N1CC(=O)N2[C@H](C1)[C@@H](c1ccc(C#CCc3ccccc3)cc1)[C@@H]2CO	-2.5
CO[C@@H]1CC[C@H]2CCOc3c(C#N)cccc3C(=O)N(C)CCCC(=O)N(C)C[C@H]1O2	0.037
Cc1cccc(S(=O)(=O)N2C[C@H]3[C@@H](c4ccccc42)[C@@H](CO)N3CC2CCCC2)c1	-0.67
Cc1cccc(-c2ccc([C@H]3[C@H](CO)N4CCCCN(S(=O)(=O)c5cccc(C)c5)C[C@@H]34)cc2)c1	1.1
O=C(c1cnccn1)N1CC(=O)N2[C@H](C1)[C@@H](c1ccc(-c3ccccc3)cc1)[C@@H]2CO	-6*
CCC(=O)N1CCCCN2[C@H](CO)[C@H](c3ccc(C#Cc4cccnc4)cc3)[C@@H]2C1	-10*
CCC(=O)N1CCCCN2[C@H](CO)[C@@H](c3ccc(C#Cc4cccnc4)cc3)[C@H]2C1	-2.4
SMILES	IDE exosite FP
COc1ccccc1NC(=O)N1CCCCN2[C@H](CO)[C@H](c3ccc(-c4cccc(C)c4)cc3)[C@H]2C1	-1.5
C/C=C/c1ccc([C@H]2[C@@H](CO)N3C(=O)CN(C(=O)Nc4ccccc4F)C[C@@H]23)cc1	-1.4
O=C(NC1CCCC1)N1CCCCN2[C@H](CO)[C@@H](c3ccc(-c4cccnc4)cc3)[C@@H]2C1	-1.3
CO[C@H]1CC[C@@H]2CCOc3ccc(C#N)cc3C(=O)N(C)C[C@H](c3ccccc3)CC(=O)N(C)C[C@H]1O2	-1.2
O=C(C1CCC1)N1CC(=O)N2[C@H](CO)[C@@H](c3ccc(Br)cc3)[C@@H]2C1	1.2
OC[C@H]1[C@@H](c2ccccc2)C2(CN(CCC(F)(F)F)C2)N1Cc1cncnc1	0.35
C[C@H](NC(=O)[C@H]1[C@H](CO)[C@H]2Cn3c(ccc(-c4ccccc4F)c3=O)[C@@H]1N2)c1ccccc1	1.3
COCCNC(=O)C[C@@H]1CC[C@@H]2[C@H](COC[C@@H](O)CN2Cc2ccc(Cl)c(Cl)c2)O1	0.83
COc1cccc(-c2ccc([C@H]3[C@H]4CN(S(=O)(=O)c5cccs5)CCCCN4[C@H]3CO)cc2)c1	0.23
N#C[C@H]1N[C@@H](CO)[C@@H]1c1ccc(-c2cccc(F)c2)cc1	-1.1
O=C(Nc1ccccc1F)N1CC(=O)N2[C@H](CO)[C@@H](c3ccc(-c4ccccc4)cc3)[C@H]2C1	-1.4
COc1ccccc1-c1ccccc1[C@@H]1[C@@H](C#N)N(C(=O)C2CC2)[C@@H]1CO	1.5
COc1ccc(C#Cc2ccc([C@@H]3[C@H]4CN(S(=O)(=O)c5ccccc5)CCCCN4[C@H]3CO)cc2)cc1	-0.32
CC(C)CC#Cc1ccc([C@H]2[C@H](CO)N3C(=O)CN(S(=O)(=O)c4cccc(F)c4)C[C@@H]23)cc1	-0.81
CC(C)NC(=O)N1CCCCN2[C@H](CO)[C@@H](c3ccc(C#Cc4ccccc4F)cc3)[C@H]2C1	-10*
COc1cccc(-c2ccc([C@H]3[C@H](CO)N4C(=O)CN(C(=O)C5CCC5)C[C@@H]34)cc2)c1	-6.8*
O=C(c1cccnc1)N1CC(=O)N2[C@H](CO)[C@@H](c3ccc(/C=C/c4ccccc4)cc3)[C@H]2C1	-5.4*
C/C=C/c1ccc([C@H]2[C@H]3CN(C(=O)Cc4cccnc4)CC(=O)N3[C@H]2CO)cc1	-0.49
CCCC#Cc1ccc([C@@H]2[C@@H](CO)N3CCCCN(Cc4cncnc4)C[C@@H]23)cc1	-0.31
COCC(=O)N1CCCCN2[C@H](CO)[C@H](c3ccc(-c4ccc(OC)cc4)cc3)[C@@H]2C1	-0.47
COc1ccc2c3c([nH]c2c1)[C@@H](CO)N(Cc1ccc(Cl)cc1)CC31CN(S(C)(=O)=O)C1	0.86
COc1ccc2c3c([nH]c2c1)[C@@H](CO)N(Cc1ccncc1)CC31CCN(CC2CCOCC2)CC1	0.53
CCCN1[C@@H]2c3ccc(-c4ccccc4F)c(=O)n3C[C@@H]2[C@@H](CO)[C@@H]1C(=O)N1CCOCC1	-0.42
CCC(=O)N(CC(C)C)C[C@@H]1[C@@H](c2ccccc2)[C@@H](CO)N1S(C)(=O)=O	1.3
CS(=O)(=O)N1[C@H](C#N)[C@@H](c2ccc(C#CC3CCCCC3)cc2)[C@H]1CO	3.7
O=C(C1CCC1)N1CC(=O)N2[C@H](C1)[C@@H](c1ccc(Br)cc1)[C@@H]2CO	0.91
Cc1cccc(-c2ccc([C@@H]3[C@H]4CN(S(=O)(=O)c5cn(C)cn5)CCCCN4[C@H]3CO)cc2)c1	-6.1*
O=C(CN1CCOCC1)N1CCCCN2[C@@H](CO)[C@@H](c3ccc(Br)cc3)[C@@H]2C1	1.3
CC(C)(O)C#Cc1ccc([C@H]2[C@@H](CO)N3CCCCN(C(=O)c4cccnc4)C[C@H]23)cc1	2
O=C(NC[C@H]1[C@H](c2ccccc2)[C@@H](CO)N1C(=O)Cc1cccnc1)C1CCC1	-0.59
